Laboratory results reported in PubChem BioAssay (NCI).
This is part of a sample that, as a whole, favours compounds with a hit. Of some 79,000 tested, about 15% had one in any assay. A number with no mark means an inactive call. Active and inactive are the calls of the source. Cut-off read from the data, not from the text of the source: active = growth inhibition above about 70%; inactive = the rest.

Columns and labels:
[1] = NCI Yeast Anticancer Drug Screen. Data for the rad50 strain (AID 155);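 note: 0% = growth of vehicle-only cultures of the same strain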; conditions: S. cerevisiae rad50 strain growth inhibition; at 50.0 µM; active compounds read high
Procedure, shortened: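 Yeast carrying a defined DNA repair defect were exposed to test compounds, and growth was compared with vehicle-treated controls to give percent inhibition.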

[2] = NCI Yeast Anticancer Drug Screen. Data for the mec2-1 strain (AID 157); conditions: S. cerevisiae mec2-1 strain, at 50.0 µM, active compounds read high
Procedure, shortened: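 Mutant yeast (mec2-1) grown with compound; growth inhibition relative to vehicle control reported.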

[3] = NCI Yeast Anticancer Drug Screen. Data for the sgs1 mgt1 strain (AID 161);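 note: 0% = growth of cultures given vehicle only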; conditions: S. cerevisiae sgs1 mgt1 strain, at 50.0 µM, active compounds read high
Procedure, shortened: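 Yeast cells carrying a defined DNA-repair defect were exposed to test compounds. Growth inhibition was measured relative to vehicle-treated controls.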

[4] = NCI Yeast Anticancer Drug Screen. Data for the cln2 rad14 strain (AID 165);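 note: 0% = growth equal to vehicle treated cultures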; conditions: S. cerevisiae cln2 rad14 strain, at 50.0 µM, active compounds read high
Procedure, shortened: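 Readout is yeast growth inhibition versus vehicle-treated controls, using a strain with cln2 and rad14 alterations exposed to compound.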

[5] = NCI Yeast Anticancer Drug Screen. Data for the bub3 strain (AID 167); conditions: S. cerevisiae bub3 mutant strain, at 50.0 µM, active compounds read high
Procedure, shortened: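 Compounds were applied to a genetically altered yeast strain carrying a cell-cycle control defect. Growth inhibition was scored against vehicle-treated controls.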

[6] = NCI Yeast Anticancer Drug Screen. Data for the mlh1 rad18 strain (AID 175); conditions: S. cerevisiae mlh1 rad18 strain growth inhibition; at 50.0 µM; active compounds read high
Procedure, shortened: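 Genetically defined yeast (DNA repair-deficient) exposed to compounds; growth inhibition determined relative to vehicle.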

| Structure (SMILES) | growth inhibition [1] | growth inhibition [2] | growth inhibition [3] | growth inhibition [4] | growth inhibition [5] | growth inhibition [6] |
| --- | --- | --- | --- | --- | --- | --- |
| O=C(CNc1c(Cl)cccc1Cl)NC1C=Cc2ccc(S(=O)(=O)Nc3c(Cl)cccc3Cl)cc2C1=O (stereo not drawn) | 36.2% | 12.9% | 49% | 5.35% | 19% | 22% |
| CSc1nc(NC2OCC(O)C(O)C2O)c(Cl)c(=O)[nH]1 (stereo not drawn) | -13.5% | -2.1% | 12.3% | -4.15% | 2.55% | 0.75% |
| CC(=O)Oc1c(C(=O)O)cccc1-c1ccccc1 | -12.8% | -7.1% | 9.6% | -15.8% | 30% | 4.95% |
| Cc1ccc([N+](=O)[O-])c2c(NCCC[N+](C)(C)[O-])ccnc12 | 35.9% | -18.1% | 20.6% | 14.2% | -24.7% | 4.4% |
| CC(C)(C)c1ccc(C(O)(c2ccc(C(C)(C)C)cc2)c2ccc(C(C)(C)C)cc2)cc1 | 12.8% | -3.85% | -22.2% | 8.25% | -19.9% | -34.3% |
| CC(=O)OC1c2ccccc2C(=O)C1(OC(C)=O)c1ccccc1 (stereo not drawn) | 0.7% | 11.3% | 12.7% | 25.3% | -10.9% | 43.9% |
| O=c1nc(NC(c2ccccc2)(c2ccccc2)c2ccccc2)ccn1CCCl | -5.35% | 4.55% | -1.5% | -23.9% | -20.9% | -9.7% |
| CC1(C)N=C(C(N)=O)c2ncn(CCO)c2N1 | -12.4% | -34% | -21.6% | -10.7% | -9.95% | -23.4% |
| C=C1C[C@]23CC[C@@H]4C(CO)(CO)CC(=O)C[C@]4(C)[C@@H]2C(O)C[C@H]1C3 (stereo partly drawn) | 30.6% | 17.9% | 17.8% | -5.05% | 7.05% | 30.9% |
| C=CCOC/C=C\CCOCC/C=C/COCC=C (tested in a mixture with another compound) | 5% | 1.3% | 6.25% | -13.6% | 2.45% | 2.35% |
| CC(COCc1ccccc1)NCc1ccccc1 (stereo not drawn) | -7.35% | -27.6% | 9.3% | -9.15% | -3.35% | 13.2% |
| O=C1Nc2c(Cl)cc(Cl)cc2C1=O | 7.9% | 45.1% | 37.7% | -2.75% | 38% | 91.8% (active) |
| N#C/C(=C/n1c(=S)[nH]c2ccc([N+](=O)[O-])cc21)C(N)=O | -53.3% | -41% | -50.4% | 2.15% | -24% | -70.9% |
| CC1(C)CC[C@]2(C(=O)O)CC[C@]3(C)C(=CC[C@@H]4[C@@]5(C)CC[C@H](OC6OC(C(=O)O)C(O)C(O)C6O)C(C)(C)[C@@H]5CC[C@]43C)[C@@H]2C1 (stereo partly drawn) | 90.8% (active) | 91% (active) | 91.7% (active) | 92.5% (active) | 91.3% (active) | 88.7% (active) |
| O=C(Cc1ccccc1)c1ccc(N2CCOCC2)cc1 | 21.5% | -19.2% | 11.5% | 13.2% | 26.1% | 25.7% |
| CC(=O)OCCOCNC(=S)N/N=C/c1ccc(Br)s1 | 15.3% | -8.3% | 20.1% | 28.1% | 9.2% | -0.8% |
| CS(=O)(=O)Nc1ccc(C(=O)CCN2CCCCCC2)cc1 | -4.35% | 8.9% | -28.9% | -6.6% | -27.5% | -23.1% |
| Nc1ccc(COCCOCc2ccc(N)cc2)cc1 | -4.35% | 1.7% | -4.25% | -5.6% | 2.8% | 17.4% |
| N#CNC(=O)c1ccc(Cl)cc1 | -2.8% | -12.5% | -11.1% | -21.4% | -14.4% | -0.4% |

| Structure (SMILES) | growth inhibition [1] | growth inhibition [2] | growth inhibition [3] | growth inhibition [4] | growth inhibition [5] | growth inhibition [6] |
| --- | --- | --- | --- | --- | --- | --- |
| CCCCCCCCCCCCCCO | 21.9% | -22.8% | -19.7% | -54.8% | 1.3% | 16.9% |
| CC(O)C1CCCCN1 (stereo not drawn) | 2.6% | -1.1% | -8.85% | 10.4% | 14.2% | -0.9% |
| Nc1nc(=O)n(C2OC(CO)C(O)C2O)cc1F (stereo not drawn) | 10.8% | -10.2% | 4.4% | -3.1% | 11.5% | 7.6% |
| CCC(=O)C(CCN(C)C)c1ccccc1 (stereo not drawn) | -10.4% | -0.85% | 9.9% | -22.6% | -11.1% | -7.9% |
| COC1(OC)CCCCCCCCC(OC)(OC)CCCCCCCC1 | 7.5% | -18.4% | -10.4% | 13% | 16.2% | -8.2% |
| O=C1N=C2C=CC=CN2CC1O (stereo not drawn) | -0.4% | -11.2% | -7.7% | -13.2% | 11.5% | 15.3% |
| COc1ccc(C2c3cc4c(cc3OC3(O)CCCC(=O)C23)OCO4)cc1 (stereo not drawn) | -13.2% | 15.3% | 4.55% | -39.3% | 20.6% | -7.4% |
| COc1cc(CO)c(CC(=O)NCCCc2ccccc2)cc1OC | 37.8% | -44.5% | -12.5% | -2.85% | -14.2% | -47.5% |
| COC(=O)CC1C=CC(OC)[C@@]2(C)C(=O)C=C(C)C(=O)[C@@H]12 (stereo partly drawn) | 4.85% | -1.95% | 18.6% | -16.6% | 3.8% | 3.15% |
| CCOC(=O)c1ccc(OC)c2[nH]c3c(c(=O)c12)C(=O)c1[nH]c2c(OC)ccc(C(=O)OCC)c2c(=O)c1C3=O | -25.4% | 15.6% | -23.2% | -17.9% | -0.25% | -25.2% |
| O=C1C2=C(c3ccccc31)C(c1ccc([N+](=O)[O-])cc1)NC(=S)N2 (stereo not drawn) | 5.6% | 8.7% | 1.8% | 9.8% | -3.6% | 32.5% |
| O=c1sc2ccccc2n1CCN(CCn1c(=O)sc2ccccc21)c1ccccc1 | 39.7% | -7.75% | 13.6% | -45.5% | 1.65% | 14.2% |
| Cn1c(=O)c2nc(SC3CCCCC3)n(C)c2n(C)c1=O | -12.7% | -9.05% | -9.85% | -28.3% | 4.5% | -15.3% |
| Cc1ccncc1S(=O)(=O)O | 14.6% | 8.85% | 2.3% | -12.2% | 1.7% | 1.75% |
| CCCC1OCC(O)C(C(O)C(=O)CN(Cc2ccccc2)Cc2ccccc2)O1 (stereo not drawn) | 0.1% | 1.35% | 1.55% | -9.5% | -3.8% | 3.75% |
| CNOCc1ccc(C(=O)NC(C)C)cc1 | 12.2% | 17.6% | 2.8% | -30.9% | 11.7% | 17.5% |
| Cc1nc(C(N)=S)sc1C(=O)CC(=O)C(=O)Nc1ccccc1[N+](=O)[O-] | 0.15% | -9% | 10.8% | 7% | 17.4% | 1.95% |
| C[Si](C)(C)O/C=C1\CCCCC1=O | 5.65% | 8.4% | 2.5% | 14.8% | 2.8% | -23.6% |
| COc1ccc(CC(NC(=O)OCc2ccccc2)C(=O)O)cc1 (stereo not drawn) | 1.15% | 4.15% | 2.7% | -52.1% | 18.7% | 6.6% |
